Where “and” joins values, the source holds several entries; their conditions need not be identical. Equal entries are not always repeated. Records with an inconclusive call do not appear. Entries that show only a call come without a potency. A structure can be active in one record and inactive in another. Calls of active or inactive are those of the source. Unless noted, calls follow the shape of the dose curve; as a rule, active = well fitted curve in the direction sought with a large enough effect in the repeat runs; inconclusive = weak or mixed curves; inactive = no such curve, though single readings can be large; an effect the other way counts as inactive or inconclusive.
What was measured:
[1] = qHTS assay to identify small molecule agonists of H2AX - cell viability counter screen (AID 1224847; calls by dose curve;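 also: wild-type CHO-K1 cells; top concentration of the series differs between compounds; nearly all actives have a fitted effect of over 30% in size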)
Summary of the method: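 CHO-K1 cells plated overnight at 37C, then exposed 3 h at 37C to compounds at 15 concentrations (0.76% DMSO final). Viability by CellTiter-Glo luminescence after 30 min at room temperature.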

[2] = qHTS RealTime-Glo MT Cell Viability Assay in HepG2 cells - 24 hour (AID 1224867); also: nearly all actives have a fitted effect of over 50% in size
Summary of the method: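 Compound treatment began 5 h after plating HepG2 cells (600/well) with NanoLuc luciferase and prosubstrate. Plates stayed at 37 C for 40 h; luminescence was captured at six time points, 0 h through 40 h.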

[3] = qHTS RealTime-Glo MT Cell Viability Assay in HEK293 cells - 32 hour (AID 1224868); also: nearly all actives have a fitted effect of over 50% in size; also: potency is read from the fitted curve at half-maximal effect
Summary of the method: (§1)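 Quantitative high-throughput screen of the Tox21 10K library in HEK293: cells and RealTime-Glo reagents plated together, compound added at 5 h, luminescence monitored through 40 h at 37 C.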

[4] = qHTS RealTime-Glo MT Cell Viability Assay in HepG2 cells - 40 hour (AID 1224870); also: nearly all actives have a fitted effect of over 50% in size
Summary of the method: (§2)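 HepG2 cells (600/well) mixed with RealTime-Glo MT reagent, settled 5 h at 37 C/5% CO2 before compound addition. Nonlytic NanoLuc luminescence from viable-cell prosubstrate reduction read repeatedly during 40 h treatment at 37 C.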

[5] = A CellTox Green Cytotoxicity Assay to monitor cytotoxicity in HEK293 cells - 40 hour (AID 1224871); also: nearly all actives have a fitted effect of over 45% in size; also: potency is read from the fitted curve at half-maximal effect
Summary of the method: (§3)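 Each value comes from one timepoint of a single continuous run in which HEK293 cells with CellTox Green were exposed to compound for up to 40 h at 37 C, dye fluorescence rising with cell death.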

[6] = qHTS RealTime-Glo MT Cell Viability Assay in HEK293 cells - 16 hour (AID 1224872); also: top concentration of the series differs between compounds; nearly all actives have a fitted effect of over 50% in size
Summary of the method: as §1

[7] = qHTS RealTime-Glo MT Cell Viability Assay in HepG2 cells - 8 hour (AID 1224873); also: nearly all actives have a fitted effect of over 55% in size
Summary of the method: as §2

[8] = qHTS assay to identify small molecule antagonists of the estrogen related receptor (ERR) signaling pathway from Tox21 library (AID 1224848); also: nearly all actives have a fitted effect of over 50% in size; also: potency is read from the fitted curve at half-maximal effect
Summary of the method: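 Luminescent reporter read-out (ONE-Glo) from NTP's ERR cell line after 18 h treatment at 37 C with DMSO-dissolved Tox21 compounds; cells pre-plated 6 h beforehand at 2,000 per well.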

[9] = qHTS assay to identify small molecule agonists of the estrogen related receptor (ERR) signaling pathway from Tox21 library (AID 1224849; calls by dose curve; also: nearly all actives have a fitted effect of over 15% in size); settings: ERR reporter cell line, ONE-Glo luciferase, 18 h; at 92.4 µM (top of the series)
Summary of the method: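 We plated ERR reporter cells, waited 6 h, added compounds in DMSO by pin tool and incubated them 18 h at 37 C. ONE-Glo was then added and luminescence read after 30 min.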

[10] = A CellTox Green Cytotoxicity Assay to monitor cytotoxicity in HEK293 cells - 0 hour (AID 1224869); also: nearly all actives have a fitted effect of over 50% in size; also: potency is read from the fitted curve at half-maximal effect
Summary of the method: as §3

Structure (SMILES)	Potency [1]	outcome [2]	Potency [3]	outcome [4]	Potency [5]	outcome [6]	outcome [7]	Potency [8]	activity change, positive = activation [9]	Potency [10]
CCNc1nc(NC(C)(C)C)nc(SC)n1	inactive	inactive	43.1 µM (active)	inactive	inactive	inactive	inactive			
CC(C)OC(=O)Nc1cccc(Cl)c1		inactive	inactive	inactive	inactive	inactive	inactive	inactive	3.6% (inactive)	inactive
C=CCO	inactive	inactive		inactive	inactive and 34.7 µM (active)	inactive	inactive			inactive and 43.6 µM (active)
NCCc1ccc(O)cc1	inactive	inactive		inactive	inactive	inactive	inactive			inactive
Cc1ccc(N)cc1Cl	inactive	inactive		inactive	inactive	inactive	inactive			
O=NN1CCCC1	inactive	inactive		inactive	inactive	inactive	inactive			inactive
Cc1cc(Cl)ccc1O		inactive	inactive	inactive	inactive	inactive	inactive			
Clc1ccc(Cl)cc1	inactive	inactive		inactive	inactive	inactive	inactive			inactive
O=[N+]([O-])c1ccc([As](=O)(O)O)cc1	inactive	inactive		inactive	inactive	inactive	inactive			inactive
CC(C)(C)OOC(=O)c1ccccc1	inactive	inactive		inactive	inactive	inactive	inactive			inactive
O=C1CCCN1	inactive	inactive		inactive	inactive	inactive	inactive			inactive
O=C(O)c1ccccn1	inactive	inactive		inactive	inactive	inactive	inactive			inactive
CC(C)(C)C(O)(CCc1ccc(Cl)cc1)Cn1cncn1 (configuration not stated)		inactive	49.6 µM (active) and 49 µM (active)	inactive	inactive		inactive	61.9 µM (active) and 61.1 µM (active)	-48.6% (inactive) and -40.4% (inactive)	
CC(Br)C(=O)O (configuration not stated)	inactive	inactive		inactive	inactive	inactive	inactive			inactive
CCOP(=S)(OCC)Oc1cnc2ccccc2n1	inactive	inactive	inactive	inactive	inactive	inactive	inactive			
c1cc2c3c(cccc3c1)CC2	inactive	inactive		inactive	inactive and 43.6 µM (active)	inactive	inactive			

Structure (SMILES)	Potency [1]	outcome [2]	Potency [3]	outcome [4]	Potency [5]	outcome [6]	outcome [7]	Potency [8]	activity change, positive = activation [9]	Potency [10]
CCCCN(CCCC)SN(C)C(=O)Oc1cccc2c1OC(C)(C)C2		inactive		inactive	inactive		inactive			inactive
Cc1ccccc1O	inactive	inactive		inactive	inactive	inactive	inactive			inactive
Cc1cc(-c2cc(C)c(N)c(C)c2)cc(C)c1N	inactive	inactive		inactive	inactive	inactive	inactive			inactive
CC(Oc1ccc(Cl)cc1Cl)C(=O)O (configuration not stated)	inactive	inactive		inactive	inactive	inactive	inactive			
CC1C=[C-]C=C1.[C-]#[O+].[C-]#[O+].[C-]#[O+].[Mn]	inactive	inactive	inactive	inactive	inactive	inactive	inactive			
Cc1ccc([N+](=O)[O-])cc1C	inactive	inactive	inactive	inactive	inactive	inactive	inactive			
Cc1[nH]c(=O)n(C(C)(C)C)c(=O)c1Cl	inactive	inactive		inactive	inactive	inactive	inactive			
C#CC(C)(C)NC(=O)c1cc(Cl)cc(Cl)c1	inactive	inactive		inactive	inactive	inactive	inactive			inactive
CN(C)[C@@H]1C(=O)C(C(N)=O)=C(O)[C@@]2(O)C(=O)C3=C(O)c4c(O)cccc4[C@@](C)(O)[C@H]3C[C@@H]12	inactive	inactive		inactive	inactive	inactive	inactive			inactive
O=[N+]([O-])c1ccc(Oc2ccc(Cl)cc2Cl)cc1		inactive		inactive	inactive		inactive	inactive	-5.45% (inactive) and -4.04% (inactive)	
c1ccc(-c2ccccc2)cc1	inactive	inactive	inactive	inactive	inactive	inactive	inactive			
CCOP(=S)(OCC)SCCSCC	inactive	inactive		inactive	inactive	inactive	inactive			inactive
CCCCCOC(=O)c1ccccc1C(=O)OCCCCC	inactive	inactive		inactive	inactive	inactive	inactive			
COP(N)(=O)SC (configuration not stated)	inactive	inactive	inactive	inactive	inactive	inactive	inactive			
CCN(CC)CCO	inactive	inactive		inactive	inactive	inactive	inactive			inactive
NCC(O)c1ccc(O)cc1 (configuration not stated)	inactive	inactive		inactive	inactive	inactive	inactive			inactive

Source: PubChem BioAssay (Tox21)
